± gives the standard deviation.
These sequences were tested on MILI (PIWIL2) piRISC loaded with L1MC piRNA (26 nt) (assay: pre-steady-state target cleavage rate (min^-1); guide: L1MC piRNA 5'p-UAACUAAAUACUAUGCAAGCUGUAGG; MIWI and MILI are mouse PIWI proteins and EfPiwi is from a freshwater sponge; tags in brackets are library labels; higher = faster piRNA-guided slicing of the target). Conditions: auxiliary factor: 500 nM mouse GTSF1.
Experimental: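 Cleave-'n-Seq: a library of target RNAs (target site embedded in constant flanks, ACAGCATTCCGCGTTAGTGATATCCG... 5' flank; DNA-blocked outside the site) at 0.1 nM was incubated with 1 nM active mouse MILI or MIWI piRISC (synthetic 5'-monophosphorylated piRNA guide) with or without 500 nM mouse GTSF1 at 33 °C for 1 min to 16 h. Uncleaved targets were sequenced and normalised to non-target controls, and the pooled three trials were fitted to a burst-and-steady-state model to give the pre-steady-state cleavage rate (min^-1; k3 is constrained to at most 1e-4). Sequence is the target site only; target names encode pairing extent (gX:gY) and contiguous / 1-mismatch / 2-mismatch / bulge geometry. Fits with R² ≤ 0 are excluded.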

| Sequence | pre-steady-state target cleavage rate |
| --- | --- |
| UCCUGGAACAGGUAGCAUAGUAUUUAGUUA | 0.209 ± 0.016 |
| UCCUGGAUGAGCUUUGCAUAGUAUUUAGUUA | 0.181 ± 0.013 |
| UCCUGGAACAGCAAGCAUAGUAUUUAGUUA | 0.275 ± 0.018 |
| UCCUGGAUGUCCUUGCAUAGUAAUUAGUUA | 0.111 ± 0.019 |
| UCCUGGAUCAGCUUGCAUAGAAUUUAGUUA | 0.0368 ± 0.0086 |
| UCCUGGAUGAGCUUGCAUAGUAUAUUAGUUA | 0.158 ± 0.017 |
| UCCUGGAUCAGCUUGCAAAGUAUUUAGUAA | 0.12 ± 0.0069 |
| UCCUGGAUGUCCUUGGUUAGUAUUUAGUUA | 0.0867 ± 0.022 |
| UCCUGGUACAGCUUCGAUAGUAUUUAGUUA | 0.187 ± 0.025 |
| UCCUGCUACAGCUUGCAUGGUAUUUAGUUA | 0.334 ± 0.018 |
| UCCUCCUACACGCUUGCAUAGUAUUUAGUUA | 0.207 ± 0.013 |
| UCCUGGUACAGCUUGCAUAGUUAAUAGAAA | 0.00845 ± 0.0048 |
| UCCUCCUAGUGCUUGCAUAGUAUUUUCAAA | 0.0158 ± 0.0057 |
| UCCUGGAUGUCGAAGCAUAGUAGUUUAGUUA | 0.00907 ± 0.0034 |
| UCCUCCUACAGCUUGCAUAGUAUUUAGUUU [g2:g26:cont:t1U] | 0.35 ± 0.02 |
| UCCUGGAACAGCUUGCAUAGUAAUUUAGUUA | 0.14 ± 0.012 |
| UCCUGGUUCAGCUUGCAUAGUAUUUAGAUA | 0.106 ± 0.022 |
| UCCUGCUACAGCUUGCAAAGUAUUUUGUUA | 0.139 ± 0.026 |
| UCCUGGAUGAGUUUGCAUAGUAUUUAGUUA | 0.17 ± 0.023 |
| UCCUGGUUCAGCUUGCUUAGUAUUUAGUUA | 0.199 ± 0.017 |
| UCCUCCUACAGGAAGCAUAGUAUUUAGUAA | 0.247 ± 0.018 |
| UCCUGGAUGUCAUUGCAUAGUAUUUAGUUA | 0.0928 ± 0.015 |

Same assay, conditions: auxiliary factor: none (no GTSF1)

| Sequence | pre-steady-state target cleavage rate |
| --- | --- |
| UCCUGGAACAGGUAGCAUAGUAUUUAGUUA | 0.00531 ± 0.0016 |
| UCCUGGAUGAGCUUUGCAUAGUAUUUAGUUA | 0.0103 ± 0.0021 |
| UCCUGGAACAGCAAGCAUAGUAUUUAGUUA | 0.00588 ± 0.0024 |
| UCCUGGAUGUCCUUGCAUAGUAAUUAGUUA | 0.00618 ± 0.0018 |
| UCCUGGAUCAGCUUGCAUAGAAUUUAGUUA | 0.00356 ± 0.002 |
| UCCUGGAUCAGCUUGCAAAGUAUUUAGUAA | 0.00426 ± 0.0026 |
| UCCUGGAUGUCCUUGGUUAGUAUUUAGUUA | 0.00681 ± 0.0022 |
| UCCUGGUACAGCUUCGAUAGUAUUUAGUUA | 0.00848 ± 0.0025 |
| UCCUGCUACAGCUUGCAUGGUAUUUAGUUA | 0.0121 ± 0.0029 |
| UCCUCCUACACGCUUGCAUAGUAUUUAGUUA | 0.00734 ± 0.0025 |
| UCCUGGAUGUCGAAGCAUAGUAGUUUAGUUA | 0.00276 ± 0.0022 |
| UCCUCCUACAGCUUGCAUAGUAUUUAGUUU [g2:g26:cont:t1U] | 0.0339 ± 0.0087 |
| UCCUGGAACAGCUUGCAUAGUAAUUUAGUUA | 0.00593 ± 0.0025 |
| UCCUGCUACAGCUUGCAAAGUAUUUUGUUA | 0.00325 ± 0.0025 |
| UCCUGGAUGAGUUUGCAUAGUAUUUAGUUA | 0.0059 ± 0.0028 |
| UCCUGGUUCAGCUUGCUUAGUAUUUAGUUA | 0.0104 ± 0.003 |
| UCCUCCUACAGGAAGCAUAGUAUUUAGUAA | 0.00328 ± 0.0023 |
| UCCUGGAUGUCAUUGCAUAGUAUUUAGUUA | 0.0087 ± 0.0027 |

From the supplement of paper PMC10338343
